Each structure is given as a SMILES string.

The target in the test is Glucose transporter (Leishmania mexicana) (UniProt O61059). The test can be described thus: ST_JUDE_LEISH: Cytotoxicity at 2uM final concentration against transgenic Leishmania Mexicana promastigotes LmGT2 that are glucose transport deficient and complemented with the L. Mexicana glucose transporter 2. Activity is measured by DNA content using SYBR green in vitro. Format: functional.
For the compound `O=C(C1CC1)N1c2ccccc2CCc2ccccc21`, the inhibition is -0.64%. In the case of `CC1(C)N=C(N)N=C(N)N1c1cccc(I)c1`, the inhibition came out at 0.13%. Turning to `CCC(C)(C)n1c(C)cc2c3c(N)nc(N)nc3ccc21`, the inhibition was determined as 63.6%. For the compound `CN1CCN(CCCN(Cc2ccc(-c3ccc(CNCc4ccc5c(c4)OCO5)cc3)cc2)C(=O)CCC2CCCC2)CC1`, the inhibition amounted to 1.18%. On to `COc1cc(NC(=O)Nc2ccc(Br)cc2C(=O)Nc2ccc(Br)cc2)cc(OC)c1OC`, for which the inhibition came out at 5.3%. Consider `Cc1c(C)n(C2CCCCC2)c2ncnc(OC3CCN(CC(=O)N4CCCC4)CC3)c12`, for which the inhibition was determined as 1.38%. The same measure for `O=C(Nc1cccc(N2CCC(NCCCc3ccncc3)CC2)c1)c1cccc(C(F)(F)F)c1`: 4.83%; for `COc1ccccc1-c1ccc2nnc(SCC(=O)Nc3ccc4c(c3)OCCO4)n2n1`: 3.67%; for `CO/C(=C\C=C\c1cc2cc(Cl)c(Cl)cc2[nH]1)C(=O)NC1CC2CCCC(C1)N2C` (stereo not given): 5.12%.

As to `CC(C)C[C@H](NC(=O)c1cc(-c2ccc(C(C)(C)C)cc2)no1)C(=O)O.CC(C)C[C@H](NC(=O)c1conc1-c1ccc(C(C)(C)C)cc1)C(=O)O`, the inhibition came to 0.84%. Take `COc1cccc(CC(=O)N2CCC(n3c(C)nc4ccc(C)cc43)CC2)c1`: the inhibition amounted to 1.1%. For the compound `O=C(NCc1cccc(F)c1)Nc1ccc(-c2cccc(-c3nc4cc(F)ccc4[nH]3)c2)cc1`, the inhibition is 6.08%. Turning to `CN(C)CCCSc1ccccc1NC(=O)C=Cc1ccccc1`, the inhibition came out at 6.85%. Turning to `CS(=O)(=O)Nc1cccc(-c2cnc3[nH]cc(-c4ccc(C(=O)O)cc4)c3c2)c1`, the inhibition amounted to 3.74%.

`O=C(N[C@@H](Cc1ccccc1)C(=O)NCCN1CCCC1)c1ccc(O)c(-c2ccc(Cl)c(Cl)c2)c1`: the inhibition turned out to be 6.16%. Regarding `COCCNC(=O)c1ccc(OC2CCN(Cc3ccc(F)c(F)c3)CC2)c(Cl)c1`, the inhibition is -2.21%.

With `CCCCN1CCN(CCCNc2c3ccccc3nc3ccccc23)CC1`, the inhibition turned out to be 55.3%.

Turning to `COc1ccccc1NC(=O)Nc1cccc(-c2ccc(-c3nc4cc(C(F)(F)F)ccc4[nH]3)cc2)c1`, the inhibition was 0.72%. To `CCNC(=O)c1cc(S(=O)(=O)N2CCN(c3ccccn3)CC2)cs1` belongs 2.62%. As to `COc1ccc2nccc([C@@H](O)CN3CCC(NCc4ccc(OC)c(NC=O)c4)CC3)c2c1`, the inhibition worked out at 2.18%. To `NCC1CCCN1Cc1ccc(-c2ccc(-c3nc4cc(F)ccc4[nH]3)cc2)cc1` (stereo not given) belongs 4.54%; to `Cc1cccc2nc(-c3ccc(-c4cccc(CNCCCNS(C)(=O)=O)c4)cc3)[nH]c12`, -0.36%. To `O=C(/C=C/c1ccc2ccccc2c1)NCCCCCN1CCC(c2c[nH]c3ccccc23)CC1` belongs 0.03%; to `CC(Oc1ccc(NC(=O)c2cccs2)cc1)C(=O)c1ccc(Cl)cc1` (stereo not given), 7.25%. On to `CN1CCN(CCCN(Cc2cccc(-c3ccc(CNC4CCCC4)cc3)c2)C(=O)CCC2CCCC2)CC1`, for which the inhibition amounted to 3.62%. Consider `CC(=NNC(S)=Nc1ccccc1Cl)c1ccccn1`, for which the inhibition is 12.2%. In the case of `O=C(Nc1cccc(-c2ccc(NCCCN3CCCC3)nc2)c1)c1ccccc1`, the inhibition turned out to be 0.77%. With `CCOc1ncccc1CN1CCC(N2CCc3cc(NC(=O)c4ccco4)ccc32)C1` (stereo not given), the inhibition amounted to 1.65%. For the compound `O=[N+]([O-])c1ccccc1/C=N/Nc1ccnc2ccc(C(F)(F)F)cc12`, the inhibition was 0.08%. In the case of `O=C(Nc1cccc(CN2CCCN(Cc3ccc4c(c3)OCO4)CC2)c1)c1cc2ccccc2s1`, the inhibition was -3.63%. Consider `CCOC(=O)[C@H](Cc1cccc2ccccc12)NC(=O)[C@H](CCC(=O)OC(C)(C)C)NC(=O)c1ccc(N(C)Cc2cnc3nc(N)nc(N)c3n2)cc1`, for which the inhibition came to 3.56%. Turning to `FC(F)(F)c1cccc(CNCC2CCN(Cc3ccc4c(c3)OCO4)CC2)c1`, the inhibition worked out at 12.3%.

For `CNS(=O)(=O)c1ccc2c(c1)nc(C1CCN(CC3CCC(NC(=O)/C=C/c4ccc(Cl)c(Cl)c4)CC3)CC1)n2C` (stereo not given), the inhibition worked out at 3.47%. Consider `Cc1cc(C)c(O)c(-c2cc(C(=O)Nc3ccc(S(=O)(=O)N4CC(C)OC(C)C4)cc3)[nH]n2)c1` (stereo not given), for which the inhibition came out at 0.01%.

`Nc1ncc(-c2ccc3nccc(-c4ccncc4)c3c2)cc1S(=O)(=O)N1CCOCC1`: the inhibition came to 1.27%. For `CCc1ccc(C(=O)NC(=O)c2ccccc2O)cc1`, the inhibition stood at 3.61%. As to `Cc1cc(CN2CC[C@H](NC(=O)c3ccc(Cl)c(Cl)c3)C2)ccc1OC1CCN(C)C1` (stereo not given in full), the inhibition was -0.09%.

For `CC1CCCCC1N(C)C1CCN(CCCNC(=O)C=Cc2ccc(Cl)cc2Cl)CC1` (stereo not given), the inhibition is 1.66%.

Regarding `CCOc1ccc2[nH]c(C)cc(=NN=Cc3ccc(Cl)cc3)c2c1`, the inhibition was -1.27%.

With `O=C(Nc1ccc(OC2CCN(Cc3ccco3)C2)c(Cl)c1)c1ccc2ncccc2c1` (stereo not given), the inhibition is 0.71%.

As usually defined, the inhibition is the relative decrease from the control value, in per cent.

These data come from ChEMBL document CHEMBL3433997, “St. Jude Leishmania screening dataset” (2016).
